HEK cytotox = Cytotoxic Profiling in HEK 293 Cell Line of Diverse Libraries Using Quantitative High-Throughput Screening; HEK 293 viability, ATP luminescence (CellTiter-Glo), 48-72 h; AID 1345083, 2018; hit rate 6.6% among 94,000; Potency, µM (top dose mostly 115 µM), inactives show at the highest dose activity change, negative = cytotoxicity, most hits filed as inhibitors; note: nearly all actives have a fitted effect of over 60% in size
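CellTiter-Glo luminescence (cellular ATP) was read after 48 or 72 hr of compound exposure at 37 degree Celsius. Cells were HEK 293 plated at 250 cells/well.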
3T3 cytotox = Cytotoxic Profiling in NIH 3T3 Cell Line of Diverse Libraries Using Quantitative High-Throughput Screening. NIH 3T3 viability, CellTiter-Glo ATP luminescence, 48-72 h. Potency, µM (doses to about 96.7 µM), inactives show top-dose activity change, negative = cytotoxicity, usual class: inhibitors. hit rate 4.3% among 94,000; note: nearly all actives have a fitted effect of over 55% in size
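Viability of NIH 3T3 cells after 48 or 72 hr compound treatment at 37 °C was assessed by CellTiter-Glo, with luminescence imaged following a 10 min room-temperature step.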
FLuc inh = Firefly luciferase inhibition profiling of diverse chemical library using quantitative high-throughput screening | Luciferin 4-monooxygenase (Photinus pyralis), P08659 | purified P. pyralis luciferase, luminescence, biochemical | Potency, µM (highest dose often 115 µM), actives largely listed as inhibitors | hit rate 2.5% among 76,000 | AID 1347043, 2019; note: nearly all actives have a fitted effect of over 65% in size
Target sequence (P08659 whole entry, looked up): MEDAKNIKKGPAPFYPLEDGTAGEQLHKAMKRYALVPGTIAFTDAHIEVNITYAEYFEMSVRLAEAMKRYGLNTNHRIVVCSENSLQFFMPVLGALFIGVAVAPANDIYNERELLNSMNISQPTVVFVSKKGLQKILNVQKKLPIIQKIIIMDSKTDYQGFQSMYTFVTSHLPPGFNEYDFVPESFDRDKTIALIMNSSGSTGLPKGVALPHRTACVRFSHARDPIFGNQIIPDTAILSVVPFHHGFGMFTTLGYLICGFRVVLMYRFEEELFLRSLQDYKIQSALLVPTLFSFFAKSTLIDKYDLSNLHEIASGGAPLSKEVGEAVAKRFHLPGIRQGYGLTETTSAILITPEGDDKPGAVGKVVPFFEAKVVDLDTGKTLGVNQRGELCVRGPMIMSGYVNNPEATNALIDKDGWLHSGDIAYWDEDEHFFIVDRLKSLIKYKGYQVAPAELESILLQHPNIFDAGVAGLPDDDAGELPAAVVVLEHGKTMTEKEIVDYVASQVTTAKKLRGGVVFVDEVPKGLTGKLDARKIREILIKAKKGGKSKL
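Luminescence read by CCD imaging after purified firefly luciferase (10nM final) was added to substrate buffer holding 10uM D-luciferin and 10uM ATP, pH 7.5, pre-dosed with compound.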
hNpr1 antagonist = Natriuretic polypeptide receptor (hNpr1) antagonism - Primary qHTS; Atrial natriuretic peptide receptor 1 (Homo sapiens), P16066; HEK293 hNpr1 GloSensor cGMP, ANP-stimulated luminescence; Potency, µM (highest dose often 46.3 µM), inactives show at the top dose activity change, negative = inhibition, most hits filed as inhibitors; hit rate 1.6% among 76,000; calls by dose curve; note: nearly all actives have a fitted effect of over 60% in size
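HEK293 cells stably expressing human Npr1 and cGMP GloSensor pGS-40F, loaded 2 h with 2% GloSensor reagent, given compound 30 min at room temperature. Luminescence read before and 20 min after 0.1 nM hNppA.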
GPT2 inhibitor = Primary qHTS assay for inhibitors of Glutamate pyruvate transaminase 2 (GPT2); Alanine aminotransferase 2 (Homo sapiens), Q8TD30; Potency, µM (titrated, usually from 57.7 µM), without a hit: top-dose activity change, negative = inhibition, most hits filed as inhibitors; Recombinant GPT2, coupled pyruvate oxidase/HRP Amplex Red fluorescence; hit rate 0.25% among 100,000; note: nearly all actives have a fitted effect of over 60% in size
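Fluorescence read-out: pyruvate from GPT2 turnover coupled to pyruvate oxidase, HRP and Amplex Red (0.2mM ThPP, 0.2U/mL PO and HRP, 50uM Amplex final). Substrates 250uM a-KG, 2mM L-alanine; enzyme 10ng/uL; 30 min RT.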
Numbers without * were called inactive; i = inactive; u = inconclusive; x = no result given; [ ] = another dose, or the depositor's remark. An excerpt weighted towards active compounds, which were near 10% of everything screened. Unless noted, calls come from the whole dose curve; as a rule, active = well fitted curve in the direction sought with a large enough effect; inconclusive = small, poorly fitted or top-dose-only effect, or another doubt; inactive = no such curve, though single readings can be large; an effect the other way counts as inactive or inconclusive. % is set by controls: 0 for no effect and ±100 for the full control effect; potency is the fitted concentration of half-maximal effect.

SMILES | HEK cytotox | 3T3 cytotox | FLuc inh | hNpr1 antagonist | GPT2 inhibitor
COc1cccc(-c2ccc(NC(=O)C3CCCN(C(=O)CC(F)(F)F)C3)cc2)c1 (stereo not drawn) | u | u | u | 16µM* | -1%
CC(C)NS(=O)(=O)c1cc(C(=O)O)cc(-n2cccn2)c1 | -7% | -1% | i | -1% | u
Cc1ncoc1C(=O)N1CC[C@H](CO)[C@H](NC(=O)c2ccccc2)C1 | -11% | -3% | i | 3% | -5%
COc1ccc(-c2noc([C@@H]3Cc4nc[nH]c4CN3C(=O)Nc3ccccc3)n2)cc1 | u | u | 32µM* | u | -14%[88.5 µM]
COc1ccccc1-c1ccc2ncn(C3CC3)c(=O)c2n1 | -3%[172 µM] | u | i | 3%[70.6 µM] | -12%[88.5 µM]
COc1ccc(-c2cccc(C(=O)N3CCN(C(=O)c4ccccc4C)CC3)c2)nn1 | i | -4% | x | x | x
Cc1ccc(-c2c(C(=O)NCc3cccc(C(F)(F)F)c3)nc3sccn23)cc1 | 22µM* | u | x | x | -17%
O=C(c1cccs1)C1CCCN(C(=O)c2ccc(N3CCCC3=O)cc2)C1 (stereo not drawn) | 2% | -7% | i | -1% | 3%
CC1(C(=O)NCCc2ccccn2)CCc2cnc(NCc3ccccc3)nc21 (stereo not drawn) | -30%[172 µM] | 40µM* | i | -2%[70.6 µM] | 2%[88.5 µM]
COc1cccc(CNC(=O)CNC(=O)c2cccc(-c3ccc(SC)cc3)c2)c1 | 22µM* | -34% | x | x | u
CN1CCN(c2ccc(-c3nccc4c(=O)cc(N(C)C5CCOCC5)oc34)cn2)CC1 | i | 89µM* | i | 4%[70.6 µM] | -7%[88.5 µM]
CC1Oc2ccc(NS(=O)(=O)c3ccc(Cl)cc3)cc2CN(Cc2ccccc2F)C1=O (stereo not drawn) | u | 35µM* | i | u | i
CC(C)c1ccc(CN2CC[C@@H]3OCC(=O)N(Cc4ccccc4)[C@H]3CC2)cc1 | 32µM* | 35µM* | i | u | -25%[88.5 µM]
O=C(Nc1cccc(-c2ccc(F)cc2)c1)C1CCCN(C(=O)c2cccnc2)C1 (stereo not drawn) | u | u | i | -15% | 3%
CC(C)NC(=O)c1cnc2c(c1)N(C(=O)Cc1cn(C)c3ccccc13)CCC2 | u | u | i | 3%[70.6 µM] | -24%[88.5 µM]
Cc1ccc(-c2cccc(CN3CCCC3C(=O)NC3CC3)c2)cc1Cl (stereo not drawn) | 32µM* | 35µM* | x | x | x
COC(=O)c1ccc(CN2C(=O)[C@@H]3C[C@@H](O)CN3C3(CN(Cc4ccc(OC)cc4)C3)C2=O)cc1 | -13% | -11% | i | 2% | -3%
COc1ccccc1CNC(=O)c1cc(-c2ccccc2F)nc2c1cnn2C | u | 25µM* | x | x | x
COCCCn1c(=O)c(C(=O)N2CCN(C(=O)C(C)(C)C)CC2)nc2cccnc21 | -3% | -10% | x | x | -1%
O=C(C1CCOCC1)N1CCc2c(n(Cc3ccccc3)n(-c3ccccc3)c2=O)C1 | 4%[172 µM] | 100µM* | i | -1%[70.6 µM] | -1%[88.5 µM]
COc1ccc(CC(=O)Nc2ccc([C@H]3OCC(=O)N(Cc4ccc(F)cc4)[C@@H]3CO)cc2)cc1 | u | -20% | i | 3% | -1%
CCn1cc(-c2ccc(OC)cc2)cc1C(=O)NCC(=O)OC | -15% | -13% | i | -8% | u
NC(=O)c1ccc(Nc2cnc3ccc(-c4ccccc4)nn23)cc1 | u | 28µM* | i | -10%[70.6 µM] | -29%[88.5 µM]
CC(C)N1C[C@H](O)C[C@H]1c1nnc2n1CCN(C(=O)Cc1ccccc1)CC2 | -3% | -14% | i | 5% | i
Cc1ccc(-c2cccc(CN3CCCC(NC(=O)NC4CCCC4)C3)c2)cc1Cl (stereo not drawn) | 5% | -18% | x | x | -3%
SMILES | HEK cytotox | 3T3 cytotox | FLuc inh | hNpr1 antagonist | GPT2 inhibitor
CCOCCCNC(=O)C1CCCN1Cc1cccc(-c2cccc(OC)c2)c1 (stereo not drawn) | 25µM* | 32µM* | x | x | i
CN1CCC(NC(=O)C(C)(C)Oc2nn(CCOc3ccccc3)c3ccccc23)CC1 | 89µM* | 40µM* | i | 0%[70.6 µM] | 2%[88.5 µM]
CN1C[C@@H](F)[C@@H](OCc2nc3ccc(C(F)(F)F)cc3[nH]2)C1 | -24%[172 µM] | u | 50µM* | -5%[70.6 µM] | -12%[88.5 µM]
CCOc1ccc2c(n1)CCN(C(=O)Nc1ccc(C)c(C)c1)C2 | u | u | 28µM* | -10% | i
Cc1cc(S(=O)(=O)N2CCC(n3cnnc3C)CC2)ccc1F | -3% | i | i | -2% | 4%
CC(=O)N1CCN(Cc2ccc(-c3cnc4c(OCc5ccccc5)nccn34)cc2)CC1 | 40µM* | 32µM* | u | -88% | 2%
Cc1noc(C)c1Cn1cc2c3c(cccc31)[C@H](CC(C)C)N[C@H](C(=O)NCCN(C)C)C2 | u | u | i | -1% | i
O=C(NCc1ccc(F)cc1)c1ccc2nnc(-c3cccc(C(F)(F)F)c3)n2c1 | 40µM* | u | x | x | i
O=C(NCC(F)F)C1CCCN(Cc2cccc(-c3ccc(F)cc3F)c2)C1 (stereo not drawn) | u | u | x | x | -10%
CN(Cc1cccc(C(F)(F)F)c1)C(=O)Nc1ccccc1 | u | u | u | 0%[70.6 µM] | i
CC1(C(=O)NCC2CCCO2)CCc2cnc(NCc3ccccc3)nc21 (stereo not drawn) | -26%[172 µM] | 50µM* | i | -5%[70.6 µM] | -2%[88.5 µM]
Cc1nc(N2CCC(C(=O)NCc3ccc4c(c3)OCO4)CC2)cc(C(F)(F)F)n1 | u | u | 89µM* | u | 3%
CCn1nccc1C(=O)N1CCC(c2noc(COc3ccc(F)cc3)n2)C1 (stereo not drawn) | 45µM* | u | i | -28% | -16%
CC(=O)NC1(C)CCN(Cc2ccccc2-c2ccc3c(ccn3C)c2)C1 (stereo not drawn) | 100µM* | 89µM* | i | 1%[70.6 µM] | u
COc1cccc(-c2cn3cc(C(=O)N4CCCCC4)nc3s2)c1 | u | 40µM* | x | x | 2%
O=C(NCCc1ccc(Cl)cc1)c1ccc2nnc(-c3cccc(C(F)(F)F)c3)n2c1 | u | 22µM* | x | x | i
Cc1cccc(C(=O)N2CC(Oc3ccc(-c4nc(-c5ccccc5)no4)cc3)C2)c1 | u | -28% | i | -5% | i

Bioassay records deposited in PubChem by National Center for Advancing Translational Sciences (NCATS).
